Tests used:
Assay in all cases: DAPPL (digital affinity profiling via proximity ligation, sequencing); 10 mM Tris-HCl pH 7.5, 50 mM NaCl, 1 mM DTT, 4% glycerol, room temperature, 30 min; GST-TFs on glutathione beads, 16-mer random dsDNA library, 0.1% formaldehyde crosslink after washing; high values mean tight binding
[1] = target: T1, FEV (Homo sapiens, UniProt Q99581 1-238); conditions: protein: recombinant; tags: N-terminal GST; dsDNA, one strand shown
T1 sequence: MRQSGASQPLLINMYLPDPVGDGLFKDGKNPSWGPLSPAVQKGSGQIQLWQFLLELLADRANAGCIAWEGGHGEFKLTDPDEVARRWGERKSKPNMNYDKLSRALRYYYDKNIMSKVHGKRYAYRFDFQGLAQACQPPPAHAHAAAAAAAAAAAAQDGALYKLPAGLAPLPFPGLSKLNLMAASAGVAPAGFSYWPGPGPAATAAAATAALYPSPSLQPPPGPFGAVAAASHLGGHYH
In short: (§1)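 Binding signal is each hexamer's read frequency for a factor divided by its frequency in the tag-only sample. The factors were GST-fused human transcription factors from yeast, captured on glutathione beads, DNA-barcoded and pooled with that sample. Pools were incubated with 200 nmole of a random double-stranded 16-mer DNA library in Tris/NaCl/DTT/glycerol buffer at room temperature for 30 min, then washed, crosslinked with 0.1% formaldehyde, proximity-ligated with BsaI/T4 ligase (1 h, 37 °C), PCR-amplified and sequenced on an Illumina NextSeq500.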

[2] = target: ETV5 (Homo sapiens, UniProt P41161 1-510); conditions: protein: recombinant; tags: N-terminal GST; dsDNA, one strand shown
Sequence of ETV5 (P41161 whole entry): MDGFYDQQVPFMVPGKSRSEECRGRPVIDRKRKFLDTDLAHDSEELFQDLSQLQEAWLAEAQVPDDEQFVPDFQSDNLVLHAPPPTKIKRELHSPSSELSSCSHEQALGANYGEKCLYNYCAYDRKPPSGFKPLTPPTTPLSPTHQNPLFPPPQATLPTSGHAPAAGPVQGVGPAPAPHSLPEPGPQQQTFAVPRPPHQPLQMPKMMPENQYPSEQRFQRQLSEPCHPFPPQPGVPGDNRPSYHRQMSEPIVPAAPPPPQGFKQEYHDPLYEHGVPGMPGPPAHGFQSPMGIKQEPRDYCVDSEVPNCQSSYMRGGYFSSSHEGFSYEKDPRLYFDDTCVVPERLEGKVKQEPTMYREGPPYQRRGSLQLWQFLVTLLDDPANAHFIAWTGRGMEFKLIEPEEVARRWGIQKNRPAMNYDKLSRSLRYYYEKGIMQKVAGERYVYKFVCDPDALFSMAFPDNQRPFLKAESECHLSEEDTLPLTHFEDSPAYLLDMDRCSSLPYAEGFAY
In short: as §1

[3] = target: HSF1 (Homo sapiens, UniProt Q00613 1-529); conditions: protein: recombinant; tags: N-terminal GST; chain copies: 3; dsDNA, one strand shown
Sequence of HSF1 (Q00613 whole entry): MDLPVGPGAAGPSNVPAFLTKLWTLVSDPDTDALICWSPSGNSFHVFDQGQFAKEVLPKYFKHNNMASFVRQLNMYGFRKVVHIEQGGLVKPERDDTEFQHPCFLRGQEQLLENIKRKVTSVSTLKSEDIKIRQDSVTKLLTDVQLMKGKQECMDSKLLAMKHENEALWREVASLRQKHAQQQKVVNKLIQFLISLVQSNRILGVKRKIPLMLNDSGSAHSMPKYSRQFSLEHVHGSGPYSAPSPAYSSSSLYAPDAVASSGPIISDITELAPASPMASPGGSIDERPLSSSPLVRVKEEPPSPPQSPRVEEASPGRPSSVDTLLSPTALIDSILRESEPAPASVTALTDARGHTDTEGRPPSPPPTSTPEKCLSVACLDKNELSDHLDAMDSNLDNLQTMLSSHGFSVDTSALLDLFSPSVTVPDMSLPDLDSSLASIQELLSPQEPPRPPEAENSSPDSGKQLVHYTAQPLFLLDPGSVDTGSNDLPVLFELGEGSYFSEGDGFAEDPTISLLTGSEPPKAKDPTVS
In short: as §1

[4] = target: T2, SPIC (Homo sapiens, UniProt Q8N5J4 1-248); conditions: protein: recombinant; tags: N-terminal GST; dsDNA, one strand shown
T2 sequence: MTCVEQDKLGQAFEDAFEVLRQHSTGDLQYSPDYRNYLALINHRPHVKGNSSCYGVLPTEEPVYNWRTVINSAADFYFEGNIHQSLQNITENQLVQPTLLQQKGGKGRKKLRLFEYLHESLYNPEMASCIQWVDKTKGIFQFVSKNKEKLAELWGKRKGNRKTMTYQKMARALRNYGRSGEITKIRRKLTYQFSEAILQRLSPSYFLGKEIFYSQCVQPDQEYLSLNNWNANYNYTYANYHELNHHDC
In short: as §1

[5] = target: ELF4 (Homo sapiens, UniProt Q99607 1-663); conditions: protein: recombinant; tags: N-terminal GST; dsDNA, one strand shown
Sequence of ELF4 (Q99607 whole entry): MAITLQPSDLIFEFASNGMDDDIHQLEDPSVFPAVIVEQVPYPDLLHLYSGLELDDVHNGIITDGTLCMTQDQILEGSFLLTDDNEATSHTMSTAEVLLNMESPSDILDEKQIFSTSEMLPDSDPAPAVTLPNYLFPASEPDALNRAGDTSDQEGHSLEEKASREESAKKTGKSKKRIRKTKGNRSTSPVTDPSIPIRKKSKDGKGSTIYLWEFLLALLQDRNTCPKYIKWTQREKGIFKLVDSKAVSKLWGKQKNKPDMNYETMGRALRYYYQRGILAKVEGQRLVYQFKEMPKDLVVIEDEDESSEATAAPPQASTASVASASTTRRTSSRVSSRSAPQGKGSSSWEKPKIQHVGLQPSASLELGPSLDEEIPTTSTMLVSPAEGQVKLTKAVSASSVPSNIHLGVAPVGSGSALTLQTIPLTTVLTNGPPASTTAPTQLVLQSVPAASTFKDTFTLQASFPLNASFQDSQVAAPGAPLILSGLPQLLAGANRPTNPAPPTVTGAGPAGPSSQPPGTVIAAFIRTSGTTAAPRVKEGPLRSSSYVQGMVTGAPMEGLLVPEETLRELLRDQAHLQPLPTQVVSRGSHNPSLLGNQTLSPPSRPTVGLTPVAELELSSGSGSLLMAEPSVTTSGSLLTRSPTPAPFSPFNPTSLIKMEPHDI
In short: as §1

[6] = target: T3, ELK4 (Homo sapiens, UniProt P28324-2 1-405); conditions: protein: recombinant; tags: N-terminal GST; dsDNA, one strand shown
T3 sequence: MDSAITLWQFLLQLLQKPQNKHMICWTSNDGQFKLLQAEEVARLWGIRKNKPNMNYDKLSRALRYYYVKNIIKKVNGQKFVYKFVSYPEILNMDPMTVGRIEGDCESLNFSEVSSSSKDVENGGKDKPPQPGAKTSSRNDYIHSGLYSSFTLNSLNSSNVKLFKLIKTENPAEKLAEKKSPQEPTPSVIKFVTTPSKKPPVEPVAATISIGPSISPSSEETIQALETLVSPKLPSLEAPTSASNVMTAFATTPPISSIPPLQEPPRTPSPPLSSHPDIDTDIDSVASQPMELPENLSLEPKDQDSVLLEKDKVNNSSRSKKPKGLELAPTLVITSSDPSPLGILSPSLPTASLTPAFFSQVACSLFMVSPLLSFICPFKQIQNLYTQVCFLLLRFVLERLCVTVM
In short: as §1

[7] = target: T4, ETV2 (Homo sapiens, UniProt O00321 1-342); conditions: protein: recombinant; tags: N-terminal GST; dsDNA, one strand shown
T4 sequence: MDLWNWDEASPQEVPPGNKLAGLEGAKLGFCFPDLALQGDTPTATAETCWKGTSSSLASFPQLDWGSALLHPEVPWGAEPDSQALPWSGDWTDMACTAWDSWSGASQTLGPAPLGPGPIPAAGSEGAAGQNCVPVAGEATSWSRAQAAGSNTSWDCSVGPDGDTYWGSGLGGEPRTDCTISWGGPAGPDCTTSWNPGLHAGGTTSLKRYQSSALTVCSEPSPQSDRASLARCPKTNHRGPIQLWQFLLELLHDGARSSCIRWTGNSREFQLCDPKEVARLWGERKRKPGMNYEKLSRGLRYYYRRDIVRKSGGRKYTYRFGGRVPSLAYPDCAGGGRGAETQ
In short: as §1

[8] = target: T5, ELF3 (Homo sapiens, UniProt P78545 1-371); conditions: protein: recombinant; tags: N-terminal GST; dsDNA, one strand shown
T5 sequence: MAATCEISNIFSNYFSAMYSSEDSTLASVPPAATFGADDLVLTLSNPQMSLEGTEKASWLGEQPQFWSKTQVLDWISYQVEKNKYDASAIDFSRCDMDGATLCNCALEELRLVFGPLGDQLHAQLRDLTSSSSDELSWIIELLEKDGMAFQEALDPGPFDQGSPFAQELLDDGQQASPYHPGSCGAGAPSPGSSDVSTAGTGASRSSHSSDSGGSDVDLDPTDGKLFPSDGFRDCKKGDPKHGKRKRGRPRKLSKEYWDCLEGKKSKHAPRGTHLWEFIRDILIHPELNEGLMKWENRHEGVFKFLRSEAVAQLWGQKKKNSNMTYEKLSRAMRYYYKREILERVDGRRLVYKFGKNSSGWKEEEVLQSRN
In short: as §1

[9] = target: CRX (Homo sapiens, UniProt O43186 1-299); conditions: protein: recombinant; tags: N-terminal GST; dsDNA, one strand shown
Sequence of CRX (O43186 whole entry): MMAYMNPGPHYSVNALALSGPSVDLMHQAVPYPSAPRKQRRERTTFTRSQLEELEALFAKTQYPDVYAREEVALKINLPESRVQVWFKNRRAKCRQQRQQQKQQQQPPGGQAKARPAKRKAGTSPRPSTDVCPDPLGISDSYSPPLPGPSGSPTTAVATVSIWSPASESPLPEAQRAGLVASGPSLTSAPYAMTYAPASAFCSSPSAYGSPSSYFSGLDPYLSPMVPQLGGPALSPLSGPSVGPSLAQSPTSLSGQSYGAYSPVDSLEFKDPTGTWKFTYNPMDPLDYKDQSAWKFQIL
In short: as §1

[10] = target: ETV1 (Homo sapiens, UniProt P50549 1-477); conditions: protein: recombinant; tags: N-terminal GST; dsDNA, one strand shown
Sequence of ETV1 (P50549 whole entry): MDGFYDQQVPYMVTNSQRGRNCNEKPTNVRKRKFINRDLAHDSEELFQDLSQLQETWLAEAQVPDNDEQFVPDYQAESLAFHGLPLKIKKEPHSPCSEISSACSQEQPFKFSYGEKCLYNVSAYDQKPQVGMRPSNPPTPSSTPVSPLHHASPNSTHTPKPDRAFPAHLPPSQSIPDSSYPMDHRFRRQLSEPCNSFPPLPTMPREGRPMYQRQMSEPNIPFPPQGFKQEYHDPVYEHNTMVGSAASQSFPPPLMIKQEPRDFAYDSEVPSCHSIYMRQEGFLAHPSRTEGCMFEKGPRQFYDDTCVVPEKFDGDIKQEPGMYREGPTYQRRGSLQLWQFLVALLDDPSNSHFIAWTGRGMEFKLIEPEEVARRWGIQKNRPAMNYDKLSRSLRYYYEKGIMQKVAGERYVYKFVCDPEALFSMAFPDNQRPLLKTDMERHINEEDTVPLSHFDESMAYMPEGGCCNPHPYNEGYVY
In short: as §1

[11] = target: T6, ERF (Homo sapiens, UniProt P50548 1-548); conditions: protein: recombinant; tags: N-terminal GST; dsDNA, one strand shown
T6 sequence: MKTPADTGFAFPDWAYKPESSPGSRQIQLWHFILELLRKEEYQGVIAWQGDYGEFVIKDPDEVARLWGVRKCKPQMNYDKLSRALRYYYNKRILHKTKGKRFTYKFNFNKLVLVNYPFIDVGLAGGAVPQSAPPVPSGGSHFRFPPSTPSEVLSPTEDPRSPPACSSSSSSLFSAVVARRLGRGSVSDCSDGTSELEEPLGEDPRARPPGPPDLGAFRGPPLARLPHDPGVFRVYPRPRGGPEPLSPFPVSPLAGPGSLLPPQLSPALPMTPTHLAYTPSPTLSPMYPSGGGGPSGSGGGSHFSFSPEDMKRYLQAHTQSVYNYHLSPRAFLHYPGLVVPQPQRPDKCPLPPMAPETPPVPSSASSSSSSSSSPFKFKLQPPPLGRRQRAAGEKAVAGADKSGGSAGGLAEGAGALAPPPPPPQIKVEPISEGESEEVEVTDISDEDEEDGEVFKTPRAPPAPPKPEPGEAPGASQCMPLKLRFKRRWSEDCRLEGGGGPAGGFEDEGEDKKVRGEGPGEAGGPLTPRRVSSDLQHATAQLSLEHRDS
In short: as §1

[12] = target: T7, ETV3L (Homo sapiens, UniProt Q6ZN32 1-361); conditions: protein: recombinant; tags: N-terminal GST; dsDNA, one strand shown
T7 sequence: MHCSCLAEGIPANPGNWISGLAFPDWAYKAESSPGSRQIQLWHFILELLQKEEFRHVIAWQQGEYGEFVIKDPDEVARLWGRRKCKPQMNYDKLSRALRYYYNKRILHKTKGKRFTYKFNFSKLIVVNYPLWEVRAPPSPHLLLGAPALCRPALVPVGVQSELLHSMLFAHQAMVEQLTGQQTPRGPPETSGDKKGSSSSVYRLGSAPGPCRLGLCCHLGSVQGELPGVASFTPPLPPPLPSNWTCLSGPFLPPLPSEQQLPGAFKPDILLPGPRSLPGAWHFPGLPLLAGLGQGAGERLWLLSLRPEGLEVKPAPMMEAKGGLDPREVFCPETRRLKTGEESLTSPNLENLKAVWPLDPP
In short: as §1

[13] = target: T8, ETS2 (Homo sapiens, UniProt P15036 1-469); conditions: protein: recombinant; tags: N-terminal GST; dsDNA, one strand shown
T8 sequence: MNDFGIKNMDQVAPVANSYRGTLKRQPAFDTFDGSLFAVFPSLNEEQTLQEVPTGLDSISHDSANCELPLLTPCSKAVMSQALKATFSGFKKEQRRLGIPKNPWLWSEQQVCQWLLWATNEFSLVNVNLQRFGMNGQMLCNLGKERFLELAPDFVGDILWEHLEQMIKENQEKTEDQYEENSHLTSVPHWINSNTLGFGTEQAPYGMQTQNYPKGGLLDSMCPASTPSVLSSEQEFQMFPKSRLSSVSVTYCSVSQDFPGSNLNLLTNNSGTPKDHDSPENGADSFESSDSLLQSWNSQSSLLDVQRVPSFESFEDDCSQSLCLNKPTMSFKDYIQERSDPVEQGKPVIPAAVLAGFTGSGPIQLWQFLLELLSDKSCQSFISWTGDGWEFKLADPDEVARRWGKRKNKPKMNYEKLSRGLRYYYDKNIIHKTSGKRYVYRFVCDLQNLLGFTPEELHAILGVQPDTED
In short: as §1

[14] = target: T9, SPDEF (Homo sapiens, UniProt O95238 1-335); conditions: protein: recombinant; tags: N-terminal GST; dsDNA, one strand shown
T9 sequence: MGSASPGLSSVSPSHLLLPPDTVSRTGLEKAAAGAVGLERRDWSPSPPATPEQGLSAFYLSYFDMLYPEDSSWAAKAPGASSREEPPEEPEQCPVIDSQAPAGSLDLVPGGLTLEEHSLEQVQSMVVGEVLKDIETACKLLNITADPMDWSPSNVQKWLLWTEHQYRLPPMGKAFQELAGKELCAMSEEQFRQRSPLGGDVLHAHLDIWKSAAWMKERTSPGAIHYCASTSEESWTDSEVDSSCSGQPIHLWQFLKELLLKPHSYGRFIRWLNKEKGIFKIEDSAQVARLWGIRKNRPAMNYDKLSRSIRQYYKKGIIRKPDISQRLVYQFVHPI
In short: as §1

[15] = target: T10, ETV7 (Homo sapiens, UniProt Q9Y603 1-341); conditions: protein: recombinant; tags: N-terminal GST; dsDNA, one strand shown
T10 sequence: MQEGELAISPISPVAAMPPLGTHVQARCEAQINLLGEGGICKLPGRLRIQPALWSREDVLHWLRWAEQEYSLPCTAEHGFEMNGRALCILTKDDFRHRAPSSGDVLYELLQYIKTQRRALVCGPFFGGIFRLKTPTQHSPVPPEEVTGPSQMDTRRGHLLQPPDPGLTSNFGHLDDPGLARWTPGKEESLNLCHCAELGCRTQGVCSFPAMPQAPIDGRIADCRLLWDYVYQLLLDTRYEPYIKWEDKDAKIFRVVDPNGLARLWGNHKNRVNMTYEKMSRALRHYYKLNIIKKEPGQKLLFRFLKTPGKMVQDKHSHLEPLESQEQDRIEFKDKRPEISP
In short: as §1

[16] = target: T11, ELF5 (Homo sapiens, UniProt Q9UKW6-2 1-255); conditions: protein: recombinant; tags: N-terminal GST; dsDNA, one strand shown
T11 sequence: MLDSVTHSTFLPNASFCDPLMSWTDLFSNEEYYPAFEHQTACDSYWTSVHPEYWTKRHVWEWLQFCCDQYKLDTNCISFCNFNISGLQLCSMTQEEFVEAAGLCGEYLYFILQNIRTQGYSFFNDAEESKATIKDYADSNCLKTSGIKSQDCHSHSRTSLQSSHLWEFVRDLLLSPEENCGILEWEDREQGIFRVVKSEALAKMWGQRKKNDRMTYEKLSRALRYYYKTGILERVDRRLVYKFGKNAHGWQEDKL
In short: as §1

[17] = target: T12, ETV3 (Homo sapiens, UniProt P41162-2 1-143); conditions: protein: recombinant; tags: N-terminal GST; dsDNA, one strand shown
T12 sequence: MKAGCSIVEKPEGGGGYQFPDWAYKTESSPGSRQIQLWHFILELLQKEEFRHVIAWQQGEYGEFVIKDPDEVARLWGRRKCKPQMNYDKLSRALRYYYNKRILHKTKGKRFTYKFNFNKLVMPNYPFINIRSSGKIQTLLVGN
In short: as §1

[18] = target: ETV6 (Homo sapiens, UniProt P41212 1-452); conditions: protein: recombinant; tags: N-terminal GST; dsDNA, one strand shown
Sequence of ETV6 (P41212 whole entry): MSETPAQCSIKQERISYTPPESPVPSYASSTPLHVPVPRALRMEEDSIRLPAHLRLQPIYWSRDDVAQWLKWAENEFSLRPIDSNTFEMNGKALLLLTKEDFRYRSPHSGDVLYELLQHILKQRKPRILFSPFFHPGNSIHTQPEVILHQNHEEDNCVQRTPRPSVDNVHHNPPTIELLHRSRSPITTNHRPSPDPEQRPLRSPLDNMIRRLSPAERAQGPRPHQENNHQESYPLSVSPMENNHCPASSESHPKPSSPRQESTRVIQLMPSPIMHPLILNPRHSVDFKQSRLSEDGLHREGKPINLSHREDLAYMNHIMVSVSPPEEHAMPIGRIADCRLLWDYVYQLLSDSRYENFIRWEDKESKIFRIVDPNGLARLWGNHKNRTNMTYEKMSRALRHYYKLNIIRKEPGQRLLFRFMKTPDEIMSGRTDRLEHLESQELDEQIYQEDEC
In short: as §1

ATTTCA was tested, and the binding signal [1] was 1.25 fold enrichment (6-mer frequency, TF over GST control), the binding signal [2] was 1.27 fold enrichment (6-mer frequency, TF over GST control) and the binding signal [3] was 1.26 fold enrichment (6-mer frequency, TF over GST control). The binding signal [4] was 1.18 fold enrichment (6-mer frequency, TF over GST control), the binding signal [5] was 1.27 fold enrichment (6-mer frequency, TF over GST control) and the binding signal [6] was 1.27 fold enrichment (6-mer frequency, TF over GST control). For the same sequence, the binding signal [7] was 1.28 fold enrichment (6-mer frequency, TF over GST control), the binding signal [8] was 1.16 fold enrichment (6-mer frequency, TF over GST control) and the binding signal [9] was 1.22 fold enrichment (6-mer frequency, TF over GST control). The binding signal [10] was 1.25 fold enrichment (6-mer frequency, TF over GST control), the binding signal [11] was 1.22 fold enrichment (6-mer frequency, TF over GST control) and the binding signal [12] was 1.16 fold enrichment (6-mer frequency, TF over GST control). For the same sequence, the binding signal [13] was 1.22 fold enrichment (6-mer frequency, TF over GST control), the binding signal [14] was 1.28 fold enrichment (6-mer frequency, TF over GST control) and the binding signal [15] was 1.13 fold enrichment (6-mer frequency, TF over GST control). The binding signal [16] was 1.25 fold enrichment (6-mer frequency, TF over GST control), the binding signal [17] was 1.23 fold enrichment (6-mer frequency, TF over GST control) and the binding signal [18] was 1.27 fold enrichment (6-mer frequency, TF over GST control).
